In ChEMBL document CHEMBL3988442, “University of Dundee, Small-Polar-MMV Screening Library” (2021):
The campaign covered roughly 48,000 compounds. About 13,000 (27%) showed an effect of 50% or more. This is one part of the list.

These compounds were tested on Wolbachia pipientis (assay: Anti-Wolbachia Cell-Based Screen). Conditions: 5 µM.
Format: functional
Parameters: scale not given: in the data most compounds retested in dose-response had high values

Row | Compound | Percent Effect [%]
1 | CCCn1nnc2c(sc3nc(N4CCOCC4)c4c(c32)CCC4)c1=O | 106.2
2 | CSc1cc2c(cc1NC(=O)NCC(C)(C)C(N)=O)OCCO2 | -12.99
3 | Cc1cc(NC(=O)NCC(CC(C)C)N2CCOCC2)n(C)n1 (stereo not given) | 103.9
4 | Cc1n[nH]c(C)c1C1CCCN1C(=O)NCC(=O)NC(C)(C)C (stereo not given) | -8.161
5 | CC(C)c1nc(CNC(=O)c2ccc(C(C)N3CCCCC3)o2)cs1 (stereo not given) | 4.315
6 | CCN(Cc1ccc(C)o1)C(=O)C(C)n1ccnc1C(C)C (stereo not given) | 103.3
7 | Cc1nn(C)c2nc(N3CCCCC3c3ccc(F)cc3)sc12 (stereo not given) | 106.8
8 | CC(C#N)CN(C)Cc1c(Cl)ccc2cccnc12 (stereo not given) | 4.156
9 | O=C(O)c1cc(S(=O)(=O)Nc2cnn(C3CCOCC3)c2)ccc1F | 126.6
10 | O=C(Cn1ccc2ccccc21)N1CCC(Oc2cnccn2)CC1 | 0.2299
11 | C=C(C)CNC(=O)C1CCC(=O)N(C2CCCC2)C1 (stereo not given) | 15.65
12 | COCc1cccc(CNCc2c(C)nn(C)c2N(C)C)c1 | -4.219
13 | CC(C)c1nnc2sc(CC3CCS(=O)(=O)CC3)nn12 | -25.36
14 | Fc1cnc(N2CCO[C@H]3[C@H](OCCN4CCCC4)CC[C@@H]32)nc1.O=C(O)C(F)(F)F | 101.9
15 | O=C(C1CC1)N(CCc1ccccc1)C1CCOC1 (stereo not given) | -3.562
16 | Cc1cc(N2CCC(c3nccn3Cc3cscn3)CC2)ccn1 | -23.28
17 | Cc1ncsc1CCC(=O)NCc1csc(N(C)C)n1 | 8.732
18 | Cc1cc(CN2CCN(CCOc3cccc(C#N)c3)CC2)no1 | -1.661
19 | COc1ccccc1N1CCC(CNCc2cccc(C#N)c2)C1 (stereo not given) | -2.203
20 | CC[C@@H](CO)NC(=O)c1cccc(CCC(C)(C)O)c1 | 0.6007

Row | Compound | Percent Effect [%]
21 | CCOCCCOC(=O)c1ccc2c(c1)[nH]c(=O)n2C | -4.386
22 | O=C(NCCC(O)c1ccoc1)Nc1cccs1 (stereo not given) | 118.3
23 | Cc1occc1C(=O)N1CCn2cnc(COCC3CC3)c2C1 | -3.111
24 | CCc1nc(CN(C)C2CCCN(c3cccnn3)C2)no1 (stereo not given) | 81.94
25 | CCc1cc(CNC(=O)NCc2ccc(N3CCCCC3)cc2)on1 | -23.7
26 | COCCn1c2c(ccc1=O)CCN(C(=O)CC1CC1)CC2 | 117
27 | CC(Nc1ccn(CCS(C)(=O)=O)n1)c1ccc(C#N)cc1 (stereo not given) | -8.389
28 | CCN1CCOC(CNCc2ccccn2)C1 (stereo not given) | 1.335
29 | CCOC(C)C(=O)Nc1cc(S(=O)(=O)NC2CC2)ccc1F (stereo not given) | 0.6608
30 | CC(=O)N1CCCCC1c1nc2c(c(NC3CCCC3)n1)CN(C)CC2 (stereo not given) | 71.52
31 | FC(F)(F)c1ccccc1CN1CCOC[C@H](Oc2cccnc2)C1 | -13.87
32 | COCC(=O)N1CCc2[nH]c(=O)ccc2C1 | -6.404
33 | CS(=O)(=O)N1Cc2nccn2CC(CNC(=O)c2cccnc2)C1.O=C(O)C(F)(F)F (stereo not given) | -1.051
34 | Cl.NC[C@H]1CC[C@H](c2c(C(N)=O)sc3ccccc32)CC1 | 138.4
35 | CCC(C)NC(=O)c1nnn(-c2ccc(Br)cc2)n1 (stereo not given) | 110.8
36 | N[C@@H]1c2ccccc2C2(CCN(C(=O)c3ccc(Cl)cn3)CC2)[C@H]1O | 2.711
37 | CCc1cc(NCCc2cccnc2)n2nc(C)c(C)c2n1 | 15.8
38 | Cc1ccc(CN2CCOCC2c2[nH]ncc2C)cn1 (stereo not given) | 135.2
39 | CCCN(CCOC)c1nc(C)nc2sccc12 | -21.15
40 | CCNC(=O)c1ccc(N2CCCC(c3nccn3C(C)C)C2)nc1 (stereo not given) | -0.11

Row | Compound | Percent Effect [%]
41 | O=C(NCCc1nc(-c2ccccn2)no1)c1ccc(C2CCCO2)s1 (stereo not given) | 1.168
42 | Cc1nccnc1N1C[C@H]2CN(C3CCOCC3)C[C@@]2(C(=O)O)C1 | -7.502
43 | CC(C)CCc1noc(CN2CCCC(CNS(N)(=O)=O)C2)n1 (stereo not given) | -3.11
44 | CCc1cnc(N2Cc3cnc(C(C)(C)C)nc3C2)nc1 | -2.734
45 | O=C(CO)N1CCN(S(=O)(=O)CCCF)CC1 | -8.107
46 | CC(C)n1ccnc1C1CCCN(c2ccccn2)C1 (stereo not given) | 3.899
47 | Cc1n[nH]cc1C(=O)N1CCCC(c2cccc(-n3ccnc3)n2)C1 (stereo not given) | 117.2
48 | CC(NC(=O)Nc1cccnc1N1CCCC1)c1nncn1C (stereo not given) | -5.724
49 | COc1ccc2c(c1)OCC(CNC(=O)c1ccc(=O)n(C)c1)C2 (stereo not given) | 0.3526
50 | Cc1nc(CCN(C)C(=O)C2COc3ccccc3C2)no1 (stereo not given) | -0.4164
51 | NC(=O)C1CCCCN1C(=O)c1ccc(Br)s1 (stereo not given) | 11.69
52 | CCc1nc(NC(=O)Cc2csc(-c3nnc[nH]3)n2)sc1C | 3.287
53 | CSCCC(CO)NC(=O)c1ccc2[nH]/c(=N\S(C)(=O)=O)sc2c1 (stereo not given) | 102
54 | COCC1CCN(C(=O)c2cc(O)nc(CC(C)C)c2)CC1 | 9.231
55 | O=C(COc1cccc(F)c1)N1CCCCC1c1ccn2ccnc2n1 (stereo not given) | 137.7
56 | CC(CS(C)(=O)=O)NCc1cc(Cl)ccc1F (stereo not given) | 6.588
57 | CCS(=O)(=O)N1CCN(C(=O)C(C)C)CC2(CC(=O)N(C)C2)C1 (stereo not given) | -2.529
58 | O=C(O)c1csc(S(=O)(=O)Nc2cccc(OCC(F)(F)F)c2)c1 | 12.1
59 | CN1CCCC1c1cc2cccnc2n1Cc1ccc(F)cc1.Cl (stereo not given) | 120.9
60 | COCC(=O)N1CCN(CCn2cccn2)c2nc(C)ccc2C1.O=C(O)C(F)(F)F | 116.6
